HT1080NT lethal = kills 2HG-producing HT-1080-NT fibrosarcoma cells | HT-1080-NT fibrosarcoma viability, CellTiter-Glo ATP luminescence, 48 h | Potency, µM (doses to about 46.1 µM), for the others: at the top dose activity, negative = less viability, most hits filed as cytotoxic | 360,000 compounds, 1.6% hits;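 also: NT is the 2HG producing partner of a matched IDH1 knockdown line; 0% = DMSO-treated cells and -100% = media-only wells without cells; nearly all actives have a fitted effect of over 55% in size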
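Toxicity toward the 2HG-producing NT line was scored as %Activity, normalised to DMSO and no-cell wells, from CellTiter-Glo luminescence after 48 hours' treatment.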
KB-3-1 cytotox = KB-3-1 parental cell cytotoxicity | KB-3-1 viability, CellTiter-Glo ATP luminescence, 72 h | Potency, µM (series often up to 46.1 µM), hits mostly cytotoxic | 400,000 compounds, 1.4% hits | AID 1347075; also: % is scaled to controls: 0 for no effect and ±100 for the full control effect; nearly all actives have a fitted effect of over 60% in size
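Cytotoxicity measured as CellTiter-Glo luminescence after 72 h at 37 C. Compound titrations were pinned onto drug-naive KB-3-1 parental adenocarcinoma cells grown in DMEM with 10% FBS, and normalized data fitted to concentration-response curves.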
MCF10A rerep = inducers of DNA re-replication in MCF 10A breast cells; MCF 10A DNA re-replication, Hoechst nuclear intensity, 48 h; Potency, µM (titrated, usually from 46.1 µM), inactives show at the highest dose activity, positive = re-replication, usual class: activators; 350,000 compounds, 2.9% hits; AID 624296; also: % of control where 0% means no effect; nearly all actives have a fitted effect of over 50% in size
SW480 rereplic = induces DNA re-replication in SW480 colon adenocarcinoma cells | SW480 DNA re-replication, Hoechst DNA content imaging, 48 h | Potency, µM (highest dose often 46.1 µM), inactives show at the top dose re-replication activation, most hits filed as activators | 340,000 compounds, 1.8% hits; also: % of control where 0% means no effect; nearly all actives have a fitted effect of over 55% in size
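SW480 cells exposed to compounds for 48 hr at 37 C, 5% CO2, then Hoechst-stained 40 min. Nuclear DNA content imaged by fluorescence scanning (405 nm excitation, 500-530 nm emission); re-replication scored as increased high-intensity nuclei.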
KB-V1 cytotox = KB-V1 MDR subline cytotoxicity | KB-V1 MDR cells viability, CellTiter-Glo, 72 h | Potency, µM (top dose mostly 46.1 µM), actives largely listed as cytotoxic | 400,000 compounds, 3.4% hits | AID 1347076; also: % is scaled to controls: 0 for no effect and ±100 for the full control effect; nearly all actives have a fitted effect of over 60% in size
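In this primary screen, KB-V1 cells overexpressing P-gp are incubated with library compounds (lowest to highest concentration) for 72 h at 37 degrees C before a luminescent ATP viability read.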
HT1080 IDH1KD tx = kills HT-1080 cells with IDH1 knockdown; HT-1080 IDH1 knockdown viability, ATP luminescence, 48 h; Potency, µM (highest dose often 46.1 µM), without a hit: at the highest dose activity, negative = toxicity, hits mostly cytotoxic; 360,000 compounds, 2% hits;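 also: 0% = DMSO wells and -100% = cell-free medium wells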
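In this qHTS, HT-1080 cells depleted of IDH1 are exposed for 48 h at 37 °C to compound titrations. Toxicity is scored from CellTiter-Glo luminescence, with DMSO as full viability and medium alone as none.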
Active calls of the source: *; i = inactive; ? = inconclusive; / = no result given; ! = not active in a repeat; [ ] = another dose, or the depositor's remark. A selection: hits, their analogues and other compounds. The true share with any hit is near 8%. Calls follow the shape of the dose curve; as a rule, active = well fitted curve in the direction sought with a large enough effect; inconclusive = small, poorly fitted or top-dose-only effect, or another doubt; inactive = no such curve, though single readings can be large; an effect the other way counts as inactive or inconclusive. Potency is read from the fitted curve at half-maximal effect.

SMILES	HT1080NT lethal	KB-3-1 cytotox	MCF10A rerep	SW480 rereplic	KB-V1 cytotox	HT1080 IDH1KD tx
Cc1cc(C)cc(NC(=O)[C@H]2O[C@@H]3OC(C)(C)O[C@@H]3[C@H]3OC(C)(C)O[C@H]32)c1	/	?	/	/	i	/
CCC(=O)N1CCc2cc(S(=O)(=O)NC(C(=O)NCCc3ccccc3)C(C)C)ccc21 (stereo not drawn)	/	i	/	/	i	/
Cc1ccc(-c2c(C)n3c4c(=O)n(C)c(=O)n(C)c4nc3n2CCO)cc1	/	2.1µM*	/	/	i	/
CC(=O)Nc1nc2ccc(S(=O)(=O)N3CCCC3)cc2s1	5%	i	1%	15%	i	9%
CCC(C)[C@H](NC(=O)NCc1ccc(Cl)cc1)C(=O)O (stereo partly drawn)	2%	i	-2%	-14%	?	-7%
CCN(CC)S(=O)(=O)c1ccc(OC)c(NC(=O)CSc2cc(Cl)ccc2Cl)c1	-8%	i	12%	1%	13µM*	3%
CCN(CC)c1ccc(N=Cc2ccc([N+](=O)[O-])o2)cc1	18µM*	18µM*	23µM*	2.3µM*	i	?
Cc1nc2cc(-c3ccc(Cl)cc3)nn2c(C)c1CCC(=O)NCc1ccco1	-5%	?	0%	?	i	-8%
CCOC(=O)c1ccccc1NC(=O)Cn1c(-c2nonc2N)nc2ccccc21	?	1µM*	0.46µM*	0.92µM*	1.5µM*	0.92µM*
CCC(C)(C)C1CCC2(CC1)NC(=S)N(c1ccccc1)N2 (stereo not drawn)	?	?	?	-2%	i	18µM*
CCOC(=O)c1c(NC(C)=O)sc2c(OCCN(CC)CC)c(Br)ccc12	-6%	i	-23%[9.22 µM]	-47%	i	-28%
Cc1cccc(CCNC(=O)c2cc3c(s2)-c2c(C)cccc2OC3)c1	/	i	/	/	i	/
C=C(C)C1CCC(C)=C1CC(C)(C)/C=N\n1cnnc1 (stereo not drawn)	-25%	i	-18%	11%	15µM*	-3%[9.24 µM]
Oc1cccc(/C=C/c2ccc3cccc(O)c3n2)c1	33µM*	?	?	0%	?	?
Cc1ccc(OCCCCN(C)Cc2ccccc2)c(Br)c1	?	i	?	?	i	?
COc1cccc(C(=O)NCCS(=O)(=O)NCc2ccccn2)c1	4%	i	-1%	-16%	i	4%
CC[n+]1c(/C=C/C=C/N(C(C)=O)c2ccccc2)sc2ccccc21	?	16µM*	-6%	0%	?	?
Oc1ccc2ccccc2c1CNc1ccc2ccccc2c1	?	?	21µM*	?	?	21µM*
CCOC(=O)c1ccc(NC(=O)c2ccc3c(c2)CCN3S(=O)(=O)c2ccc(Cl)cc2)cc1	/	i	/	/	i	/
BrC(=C\c1ccccc1)/C=N/Nc1nc2ccccc2[nH]1	-4%	i	8.2µM*	?	?	?
Cc1sc2ncn(CC(=O)N3CCN(c4ccc(F)cc4)CC3)c(=O)c2c1S(=O)(=O)N1CCCCC1	/	i	/	/	i	/
CCOC(=O)C1=C(C)Nc2sc(C(=O)c3ccc(OC)cc3)c(N)c2C1c1ccc(C(=O)OC)cc1 (stereo not drawn)	14%	i	12µM*	13µM*	i	7%
CC1CC(C)CN(Cc2nc(N)nc(Nc3ccccc3)n2)C1 (stereo not drawn)	1%	i	?	-2%	i	8%
COc1ccc(-n2nc(C(=O)NCC(=O)N3CCN(c4cccc(Cl)c4)CC3)c3ccccc3c2=O)c(OC)c1	-10%	i	11%	6%	12µM*	-11%
Cc1ccc(N2CCN(C(=O)c3c4c(nc5ccccc35)C(=O)N(C3CCCCC3)C4)CC2)c(C)c1	/	i	/	/	i	/
SMILES	HT1080NT lethal	KB-3-1 cytotox	MCF10A rerep	SW480 rereplic	KB-V1 cytotox	HT1080 IDH1KD tx
COc1ccc(NC(=O)C2CCCN(S(=O)(=O)c3c(C)[nH]c(=O)[nH]c3=O)C2)cc1OC (stereo not drawn)	19%	i	-7%	-2%	?	0%
O=C(CSc1nc2ccccc2s1)Nc1cc(S(=O)(=O)N2CCOCC2)ccc1Cl	2%	i	8%	10%	18µM*	8%
Cc1ccc(-c2nn(CC(=O)NC3CCCC3)c3c2cnc2ccc(F)cc23)cc1C	/	i	/	/	i	/
CCOC(=O)c1cc(-c2ccccc2)nc2nc(N(CC)CC)sc12	?	i	5.2µM*	?	i	-19%
Cc1cc(-n2c(SCC(=O)Nc3ccc(Br)cc3)nc3n[nH]c(C)c3c2=N)ccc1Cl	1%	?	3.3µM*	18µM*	i	-4%
Cn1c(=O)c(NCCc2ccccc2)c2c3c(cccc31)C(=O)c1ccccc1-2	-15%	i	5.8µM*	18µM*	i	-29%
C=CC[C@@H](CC(=O)N(CCO)Cc1ccccc1)C(=O)N[C@H](COC(=O)[C@@H](CC=C)CC(=O)OC(C)(C)C)Cc1c[nH]c2ccccc12	-26%	i	10µM*	8%	i	-25%
Nc1nc(NC2CC2)c2ncn([C@H]3C=C[C@@H](CO)C3)c2n1	/	/	2%	-2%	/	/
c1coc(CNc2nc(N3CCCCC3)nc3ccccc23)c1	?	?	5%	-1%	?	?
CN(C)CCN1C(=O)c2cccc3cc([N+](=O)[O-])cc(c23)C1=O	10µM*	8.2µM*	?	1.5µM*	2.6µM*	13µM*
Cc1cccc(NC(=O)c2nc[nH]c2C(=O)Nc2cccc(C)c2)c1	-26%	i	?	16%	i	?
COc1ccc(NC(=O)C2(C)Cc3c(-c4ccc5c(c4)OCO5)ccnc3O2)cc1 (stereo not drawn)	?	16µM*	/	/	?	?
CCOc1ccccc1C(=O)Nc1ccccc1C(N)=O	2%	i	4%	-5%	13µM*	-18%
Cc1ccc(CNC(=O)C2CC(c3ccccc3F)=NO2)cc1 (stereo not drawn)	?	i	3.3µM*	?	i	?
COC(=O)C1=CN(c2ccc(OC)cc2)C=C(C(=O)OC)C1c1cccc(F)c1	7%	i	1%	24%	i	13%
Cc1cc[n+]2cc(-c3cccc([N+](=O)[O-])c3)c(-c3cccc([N+](=O)[O-])c3)cc2c1	1%	i	-2%	2.6µM*	i	3%
O=C(Cc1ccccc1)Nc1cccc(N2C(=O)C=CC2=O)c1	-12%	i	12µM*	9.2µM*	i	?
O=C(CCN1CCCCC1)c1ccc2c(c1)OCO2	-22%	?	?	-1%[9.22 µM]	i	-2%
